Shown are actives, neighbours in structure and some others; about 2.3% of the full set was active somewhere.
C diff HTS – blocks growth of Clostridium difficile. Clostridium difficile clinical isolate growth, OD600, 24 h; stronger effect = lower value. growth activity, negative = inhibition, % at 16 µg/mL (by protocol). hit rate 0.25% among 86,000;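 active means mean growth activity at or below -80% and every replicate also at or below -80%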
Pf Dd2 inh – blocks growth of Plasmodium falciparum Dd2 parasites | P. falciparum Dd2 growth, SYBR Green, 72 h; stronger effect = lower value | activity change, % at 10 µM | hit rate 2.3% among 94,000; in the data active means activity change below about -80%
Large screens that a line does not name were inactive; ! = repeats disagree.

CN(C)C(=O)c1ccc(-c2ccc([C@@H]3[C@H](CO)N4CCCCN(C(=O)C5CCCC5)C[C@@H]34)cc2)cc1	none
Cc1noc(C)c1NC(=O)Nc1ccc2c(c1)C(=O)N([C@@H](C)CO)C[C@@H](C)[C@@H](CN(C)CC1CCCCC1)OCCCC[C@H](C)O2	none
CCCNC(=O)N1[C@H](C#N)[C@@H](c2ccccc2C2=CCCC2)[C@@H]1CO	Pf Dd2 inh -89
C[C@@H]1CCCCO[C@H](CN(C)Cc2ccc(C(F)(F)F)cc2)[C@@H](C)CN([C@H](C)CO)C(=O)c2cc(NC(=O)CCC(F)(F)F)ccc2O1	none
O=C(C[C@H]1C=C[C@H](NC(=O)c2ccncc2)[C@H](CO)O1)NCc1ccncn1	none
COCC(=O)N1C[C@@H](C)[C@H](OC)CN(C)C(=O)c2cc(NS(C)(=O)=O)ccc2OC[C@@H]1C	none (no result: C diff HTS)
C[C@@H]1CCCCO[C@H](CN(C)C(=O)Nc2ccc(C(F)(F)F)cc2)[C@H](C)CN([C@H](C)CO)C(=O)c2cc(NC(=O)Cc3ccccc3)ccc2O1	Pf Dd2 inh -86
COc1ccc(CN(C)C[C@H]2Oc3c(NC(=O)CCCCCC(=O)Nc4ccccc4N)cccc3C(=O)N([C@H](C)CO)C[C@@H]2C)cc1	Pf Dd2 inh -84.9
COc1cccc(-c2ccc([C@H]3[C@H]4CN(C(=O)C5CCCC5)CC(=O)N4[C@H]3CO)cc2)c1	none
C[C@H]1CN([C@@H](C)CO)C(=O)c2c(c3ccccc3n2C)-c2ccccc2CO[C@H]1CN(C)S(=O)(=O)c1ccc(F)cc1	Pf Dd2 inh -87 (no result: C diff HTS)
C[C@H](O)C#Cc1ccc2c(c1)O[C@@H](CN(C)Cc1ccc(-c3ccccc3)cc1)[C@H](C)CN([C@H](C)CO)S2(=O)=O	none
COc1ccc(CN(C)C[C@H]2OCCCC[C@H](C)Oc3ccc(NC(=O)Nc4cccc5ccccc45)cc3C(=O)N([C@H](C)CO)C[C@@H]2C)cc1	none
C[C@H](CO)N1C[C@H](C)[C@@H](CN(C)Cc2ccc(C(=O)O)cc2)Oc2ccc(NC(=O)CCC(F)(F)F)cc2CC1=O	none
C[C@@H]1CN([C@@H](C)CO)C(=O)c2cc(NS(=O)(=O)c3cn(C)cn3)ccc2O[C@@H]1CN(C)C	none
COc1ccccc1-c1ccc(C2[C@@H]3CN(Cc4nccs4)C[C@H]2N3)cc1 (stereo partly specified)	none
COc1cccc(NC(=O)N(C)C[C@H]2Oc3cc(C#Cc4ccccc4)ccc3S(=O)(=O)N([C@H](C)CO)C[C@@H]2C)c1	Pf Dd2 inh -84
C[C@@H]1CN([C@H](C)CO)C(=O)c2cc(NC(=O)Cc3ccccc3)ccc2O[C@@H](C)CCCCO[C@@H]1CN(C)C(=O)Nc1cccc2ccccc12	Pf Dd2 inh -92.2
C[C@@H]1CN([C@H](C)CO)C(=O)c2cccc(NS(=O)(=O)c3ccc(F)cc3)c2O[C@H]1CN(C)Cc1ccc(C(=O)Nc2ccccc2N)cc1	none
Cc1ccc(S(=O)(=O)Nc2cccc3c2O[C@H](CN(C)Cc2ccc(C(=O)Nc4ccccc4N)cc2)[C@@H](C)CN([C@H](C)CO)C3=O)cc1	none
C[C@H]1CN([C@@H](C)CO)C(=O)c2c(c3ccccc3n2C)-c2ccccc2CO[C@H]1CN(C)Cc1ccc(F)cc1	none
CCCC#Cc1cnc2c(c1)C(=O)N([C@H](C)CO)C[C@H](C)[C@@H](CN(C)S(=O)(=O)c1cccc(OC)c1)O2	none
COc1ccc(C#Cc2ccc3c(c2)[C@@H]2[C@@H](CCN2C(=O)C2CCC2)[C@H](CO)N3)cc1	Pf Dd2 inh -87
COc1ccc2c3c([nH]c2c1)[C@H](CO)N(Cc1ccccc1F)CC31CCN(C(=O)C2CCCC2)CC1	none
C[C@@H]1CN([C@@H](C)CO)C(=O)c2c(c3ccccc3n2C)-c2ccccc2CO[C@@H]1CN(C)Cc1ccc(O)cc1	none
CO[C@@H]1CN(C)C(=O)c2cc(NC(=O)c3ccccc3)ccc2OC[C@@H](C)N(C(=O)CN(C)C)C[C@@H]1C	none
COc1ccc2c3c([nH]c2c1)[C@@H](CO)N(Cc1ccccc1)CC31CCN(C(C)=O)CC1	none (no result: C diff HTS)
COc1cccc(NC(=O)N2CC(=O)N3[C@H](C2)[C@H](c2ccc(C#CCC4CCCC4)cc2)[C@@H]3CO)c1	none
COc1ccc(CN(C)C[C@H]2OCCCC[C@@H](C)Oc3ccc(NC(=O)Nc4cccc5ccccc45)cc3C(=O)N([C@H](C)CO)C[C@H]2C)cc1	Pf Dd2 inh -87
COc1cccc(CN2C[C@@H]3N[C@H](C2)C3c2ccc(-c3ccccc3OC)cc2)c1 (stereo partly specified)	C diff HTS -97.3!
COc1cccc(NC(=O)N(C)C[C@@H]2Oc3cc(C#Cc4ccccc4)ccc3S(=O)(=O)N([C@@H](C)CO)C[C@@H]2C)c1	Pf Dd2 inh -91
C[C@@H]1CN([C@@H](C)CO)C(=O)c2c(c3ccccc3n2C)-c2ccccc2CO[C@H]1CN(C)S(=O)(=O)c1ccc(Cl)cc1	none (no result: C diff HTS)
CCCN(C)C[C@@H]1Oc2ncc(C#Cc3ccc(OC)cc3)cc2C(=O)N([C@H](C)CO)C[C@@H]1C	Pf Dd2 inh -81
CN1CCN(C(=O)C[C@H]2CC[C@H]3[C@@H](COC[C@@H](O)CN3C(=O)c3ccc(F)cc3)O2)CC1	none
COCC(=O)Nc1ccc2c(c1)C(=O)N(C)C[C@H](OC)[C@@H](C)CN(C(=O)c1cccnc1)[C@@H](C)CO2	none (no result: C diff HTS)
COc1cccc(C#Cc2ccc([C@H]3[C@@H](CO)N4C(=O)CN(C(=O)c5ccccc5)C[C@H]34)cc2)c1	Pf Dd2 inh -89
O=C(C[C@H]1CC[C@@H]2[C@H](COC[C@H](O)CN2C(=O)Nc2ccc(Cl)c(Cl)c2)O1)NC1CCC1	C diff HTS -99! (no result: Pf Dd2 inh)
C[C@H](CO)N1C[C@H](C)[C@@H](CN(C)Cc2ccc(Oc3ccccc3)cc2)Oc2c(NC(=O)CCCCCC(=O)Nc3ccccc3N)cccc2C1=O	Pf Dd2 inh -90.2
Cc1ccccc1S(=O)(=O)N1CC(=O)N2[C@@H](CO)[C@H](c3ccc(C#CCC(C)C)cc3)[C@@H]2C1	none
C[C@@H]1CN([C@@H](C)CO)C(=O)c2cccc(NC(=O)CCCCCC(=O)Nc3ccccc3N)c2O[C@H]1CN(C)Cc1ccncc1	none
Cc1cccc(S(=O)(=O)N2C[C@@H]3N[C@H](C2)C3c2ccc(-c3ccccc3F)cc2)c1 (stereo partly specified)	none
COc1ccccc1C#Cc1ccc2c(c1)[C@@H]1[C@@H](CCN1C(=O)c1ccc(F)cc1)[C@@H](CO)N2	none
C[C@H](CO)N1C[C@H](C)[C@@H](CN(C)C(=O)c2ccccc2)OCc2ccccc2-c2c(n(C)c3ccccc23)C1=O	none (no result: C diff HTS)
C[C@@H]1CCCCO[C@@H](CN(C)Cc2ccncc2)[C@H](C)CN([C@@H](C)CO)C(=O)c2cc(NC(=O)Nc3cccc4ccccc34)ccc2O1	none
COc1ccc(S(=O)(=O)Nc2ccc3c(c2)C(=O)N([C@@H](C)CO)C[C@H](C)[C@@H](CN(C)S(=O)(=O)c2ccc(C)cc2)OCCCC[C@H](C)O3)cc1	Pf Dd2 inh -83 (no result: C diff HTS)
CO[C@@H]1CN(C)C(=O)c2ccc(NC(=O)c3ccccc3)cc2OC[C@H](C)NC[C@@H]1C	none (no result: C diff HTS)
CNC(=O)C[C@@H]1CC[C@H]2[C@@H](COC[C@H](O)CN2C(=O)Nc2ccc(Cl)c(Cl)c2)O1	none
C[C@@H]1CCCCO[C@@H](CN(C)Cc2ccc(C(F)(F)F)cc2)[C@@H](C)CN([C@H](C)CO)C(=O)c2cc(NC(=O)CCC(F)(F)F)ccc2O1	none
COc1cccc(S(=O)(=O)N(C)C[C@@H]2Oc3ncc(C#Cc4ccc(OC)c(OC)c4)cc3C(=O)N([C@H](C)CO)C[C@@H]2C)c1	Pf Dd2 inh -92
N#C[C@@H]1[C@@H](c2ccccc2C2=CCCCC2)[C@@H](CO)N1C(=O)c1cccc(F)c1	none
